Structures are written as SMILES.

The test system of the experiment is E18 rat cortical neuron-glia co-culture. The experiment in a line: myelination (MBP fiber length per Olig2+ nucleus), % of 1 µM DAPT response (DMSO = 0) (% of DAPT); higher = more myelination, active = 50 or more. The settings on record: 5 µM; treatment time: 8 days (DIV5-DIV13). In outline:
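Primary E18 rat cortical co-cultures (papain-dissociated, 20,000 cells/well on poly-d-lysine/laminin 96-well plates) received library compounds at 1 or 5 µM in myelination medium from DIV5 to DIV13. Cells were fixed in 4 % paraformaldehyde and immunostained for MBP and Olig2 with DAPI, and four 10X fields per well in duplicate wells were analysed. Myelination was continuous straight MBP fiber length per Olig2+ nucleus, normalised to 0.1 % DMSO (0) and a 1 µM positive control (100).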
Turning to `c1cnc(N2CCN(Cc3ccc4c(c3)OCO4)CC2)nc1` [Piribedil], the myelination was -35.6 (inactive).

For `CC(=O)[C@H]1CC[C@H]2[C@@H]3C[C@H](C)C4=CC(=O)CC[C@]4(C)[C@H]3[C@@H](O)C[C@]12C` [Medrysone], the myelination was 6.18 (inactive).

In the case of `CN(C)CCCN1c2ccccc2CCc2ccc(Cl)cc21` [Clomipramine], the myelination was -23 (inactive).

As to `CCCc1nc(C(C)(C)O)c(C(=O)O)n1Cc1ccc(-c2ccccc2-c2nnn[nH]2)cc1` [Olmesartan], the myelination is -45 (inactive).

For the molecule `Nc1nc(N)nc(-c2cc(Cl)ccc2Cl)n1` [Irsogladine], the myelination was -20.9 (inactive).

As for `CC(C)OC(=O)CCC/C=C\C[C@@H]1[C@@H](CC[C@@H](O)CCc2ccccc2)[C@H](O)C[C@@H]1O` [Latanoprost], the myelination is -8.74 (inactive).

As to `CC1CNc2c(cccc2S(=O)(=O)N[C@@H](CCCNC(=N)N)C(=O)N2CC[C@@H](C)C[C@@H]2C(=O)O)C1` (stereo partly drawn) [Argatroban], the myelination was -49.9 (inactive).

For `COc1c(N2CCNC(C)C2)c(F)cc2c(=O)c(C(=O)O)cn(C3CC3)c12` (stereo not drawn) [Gatifloxacin], the myelination is -14.2 (inactive).

As to `O=C1N(c2ccccc2)c2ccccc2C1(Cc1ccncc1)Cc1ccncc1` [Linopirdine], the myelination was -12 (inactive).

`COc1ccccc1N1CCN(CCCNc2cc(=O)n(C)c(=O)n2C)CC1` [Urapidil]: the myelination is -23.7 (inactive).

With `CN1C2CCCC1CC(NC(=O)c1nn(C)c3ccccc13)C2` (stereo not drawn) [Granisetron], the myelination is 1.32 (inactive).

With `Cc1ccc(-c2cc(C(F)(F)F)nn2-c2ccc(S(N)(=O)=O)cc2)cc1` [Celecoxib], the myelination is -0.0582 (inactive).

As to `CCc1cccc2c3c([nH]c12)C(CC)(CC(=O)O)OCC3` (stereo not drawn) [Etodolac], the myelination is 16.1 (inactive).

Consider `NS(=O)(=O)c1cc(C2(O)NC(=O)c3ccccc32)ccc1Cl` (stereo not drawn) [Chlorthalidone], for which the myelination was 7.87 (inactive).

Take `Nc1cc(N2CCCCC2)nc(N)[n+]1[O-]` [Minoxidil]: the myelination was -24.5 (inactive).

Consider `COc1ccc2[nH]c([S@@+]([O-])Cc3ncc(C)c(OC)c3C)nc2c1` [Esomeprazole], for which the myelination is 4.81 (inactive).

In the case of `Cn1c(NCCN(CCO)CCCc2ccc([N+](=O)[O-])cc2)cc(=O)n(C)c1=O` [Nifekalant], the myelination was -19.6 (inactive).

Regarding `CCCOc1ccc(C(=O)OCCN(CC)CC)cc1N` [Proxymetacaine], the myelination was -12.1 (inactive).

For the molecule `COCCCOc1ccnc(C[S+]([O-])c2nc3ccccc3[nH]2)c1C` (stereo not drawn) [Rabeprazole], the myelination is 10.6 (inactive).

In the case of `OC(CCN1CCCCC1)(c1ccccc1)C1CCCCC1` (stereo not drawn) [Trihexyphenidyl], the myelination was -15.2 (inactive).

In the case of `CCN(CC)CCNC(=O)c1cc(Cl)c(N)cc1OC` [Metoclopramide], the myelination is -2.72 (inactive).

Consider `COc1cc(N)c(Cl)cc1C(=O)NC1CCN(CCCOc2ccc(F)cc2)CC1OC` (stereo not drawn) [Cisapride], for which the myelination was -10.2 (inactive).

In the case of `CC1(C)O[C@@H]2[C@@H](CO[C@@]3(COS(N)(=O)=O)OC(C)(C)O[C@@H]23)O1` [Topiramate], the myelination is -11.6 (inactive).

With `CC(C)Cc1ccc(C(C)C(=O)O)cc1` (stereo not drawn) [Ibuprofen], the myelination was -2.85 (inactive).

With `COC(=O)[C@H](c1ccccc1Cl)N1CCc2sccc2C1` [Clopidogrel], the myelination is -2.98 (inactive).

For `COC1=CC(=O)C[C@@H](C)[C@]12Oc1c(Cl)c(OC)cc(OC)c1C2=O` [Griseofulvin], the myelination is 21.8 (inactive).

As for `O=C(O)c1cc(/N=N/c2ccc(S(=O)(=O)Nc3ccccn3)cc2)ccc1O` [Sulfasalazine], the myelination is 1.71 (inactive).

For `Cc1nccn1CC1CCc2c(c3ccccc3n2C)C1=O` (stereo not drawn) [Ondansetron], the myelination is -35.8 (inactive).

In the case of `CCN(CC)CCNC(=O)c1ccc(N)cc1` [Procainamide], the myelination is 4.78 (inactive).

As for `Nc1nc(Cl)nc2c1ncn2[C@@H]1O[C@H](CO)[C@@H](O)[C@H]1O` [2-Chloroadenosine], the myelination was -10.5 (inactive).

As for `COC(=O)C1=C(C)NC(C)=C(C(=O)OC(C)C)C1c1cccc2nonc12` (stereo not drawn) [Isradipine], the myelination is 34.9 (inactive).

In the case of `O=C(CCCN1CC=C(n2c(=O)[nH]c3ccccc32)CC1)c1ccc(F)cc1` [Droperidol], the myelination was -16.6 (inactive).

Regarding `CO[C@H]1/C=C/O[C@@]2(C)Oc3c(C)c(O)c4c(O)c(c(/C=N/N5CCN(C6CCCC6)CC5)c(O)c4c3C2=O)NC(=O)/C(C)=C\C=C\[C@H](C)[C@H](O)[C@@H](C)[C@@H](O)[C@@H](C)[C@H](OC(C)=O)[C@@H]1C` [Rifapentine], the myelination is 21 (inactive).

These data come from the supplement of paper PMC4840960.
